Screens deposited in PubChem by The Scripps Research Institute Molecular Screening Center.
Rows were chosen to be rich in hits. Some 3.5% of all compounds tested hit in one or more screens of this group.
TEAD-YAP block = TEAD-YAP interaction inhibition. HEK-TIYL cells, TEAD-Gal4/YAP UAS-luciferase luminescence. inhibition, % at 9.12 µM. 640,000 tested, 1.4% active. AID 1259422; in the data active = inhibition above about 32%
GPR151 ag = human GPR151 activation. Q8TDV0. PathHunter beta-arrestin GPR151 cells, luminescence. activation, % at 11.2 µM. 650,000 tested, 1% active; in the data active = activation above about 4.9%
Target sequence (Q8TDV0 whole entry, looked up): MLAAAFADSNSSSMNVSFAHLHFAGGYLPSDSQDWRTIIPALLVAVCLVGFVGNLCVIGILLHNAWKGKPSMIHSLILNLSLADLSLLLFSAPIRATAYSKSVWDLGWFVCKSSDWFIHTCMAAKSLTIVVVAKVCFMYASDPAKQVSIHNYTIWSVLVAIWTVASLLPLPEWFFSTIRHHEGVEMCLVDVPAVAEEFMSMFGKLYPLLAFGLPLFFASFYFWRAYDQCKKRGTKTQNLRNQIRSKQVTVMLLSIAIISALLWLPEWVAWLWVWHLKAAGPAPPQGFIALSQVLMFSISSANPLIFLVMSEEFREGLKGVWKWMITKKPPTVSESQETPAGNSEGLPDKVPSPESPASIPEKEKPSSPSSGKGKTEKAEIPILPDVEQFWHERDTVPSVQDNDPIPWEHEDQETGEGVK
MITF inh = human MITF inhibition, primary screen | O75030 | AlphaScreen MITF homodimerization, bead proximity signal | inhibition, % at 2.6 µM | 650,000 tested, 0.91% active | AID 1259374; in the data active = inhibition above about 50%
FBW7 act = human FBW7 E3 ligase activation, primary screen | Q969H0 | AlphaScreen FBW7–phospho-cyclin E peptide binding, activator screen | normalized activity (activation), % at 26.1 µM | 650,000 tested, 0.13% active; in the data active = normalized activity above about 1.9%;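 note: purified mutant Fbw7 with reduced substrate affinity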
MITF inh conf = confirmation of human MITF inhibitors | AID 1259372 | 4,700 tested, 16% active | inhibition, % at 2.6 µM | shares compounds with MITF inh | AlphaScreen MITF homodimerization, biotin/His-MITF beads;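 active = inhibition above a cutoff derived from the DMSO control wells, cut at about 28% in these data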;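 note: inhibitors lower the bead chemiluminescence by keeping MITF from dimerizing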
AS interf DR = counter-screen: compounds optically interfering with AlphaScreen. AlphaScreen optical interference counterscreen, cell-free. 480 tested, 6% active. AID 1259373. shares compounds with MITF inh. IC50, µM; call rule not given here
AS interf ctr = counter-screen: compounds optically interfering with AlphaScreen; 4,700 tested, 7.6% active; LysRS AlphaScreen counterscreen, signal interference, triplicate; shares compounds with MITF inh; inhibition, % at 2.6 µM;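 active = inhibition above a cutoff derived from the DMSO control wells, cut at about 30% in these data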
GPR151 confirm = confirmation of human GPR151 activators; shares compounds with GPR151 ag; GPR151 PathHunter beta-arrestin cells, luminescence, 90 min; % of EA-reagent control over plate median; activation, % at 11.2 µM; 6,700 tested, under 10 active;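 active = mean percent activation across replicates above the confirmation screen cutoff of 4.91%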
GPR119 ag = counter-screen for GPR151 activators: effect on human GPR119; activation, % at 11.2 µM; shares compounds with GPR151 ag; 6,700 tested, 0.3% active; GPR119 PathHunter beta-arrestin cells, luminescence, 90 min; 0 = compound-well median, 100 = enzyme-acceptor control;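 active = mean percent activation in the counterscreen above 29.09%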;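 note: counterscreen on off-target GPR119 to flag nonselective hits from the GPR151 activator screen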
Of the large screens only hits and unclear results are named; the others gave an inactive call (follow-up assays come after a bar, where shown).

N#Cc1nc(COc2ccccc2Cl)oc1NCCCn1ccnc1	GPR151 ag 18, MITF inh 96 | MITF inh conf inactive | AS interf ctr inactive | GPR151 confirm inactive | GPR119 ag inactive
CCc1ccc(CN2CCN(Cc3ccc4c(c3)c3ccccc3n4CC)CC2)cc1	GPR151 ag 5.8, MITF inh 70 | MITF inh conf inactive | AS interf ctr inactive | GPR151 confirm inactive | GPR119 ag inactive
O=C(NCC(=O)N1CCC(Cn2cnc3ccccc32)CC1)c1ccccc1	MITF inh 56 | MITF inh conf inactive | AS interf ctr inactive
c1ccc(Oc2cccc(OCCOCCn3cncn3)c2)cc1	MITF inh 72.3 | MITF inh conf inactive | AS interf ctr inactive
N#Cc1c2c(c(-n3ccnc3)n3c1nc1ccccc13)CCCC2	none
O=C(c1ccncc1)N1CCN(Cc2ccc(Br)cc2)CC1	GPR151 ag 10, MITF inh 77 | MITF inh conf inactive | AS interf ctr inactive | GPR151 confirm inactive | GPR119 ag inactive
COC(=O)N(C)c1nc2ccccc2s1	GPR151 ag 5.1, MITF inh 72 | MITF inh conf inactive | AS interf ctr inactive | GPR151 confirm inactive | GPR119 ag inactive
CN1CCN(CCCCOc2ccc(C(=O)c3ccccc3)cc2)CC1	MITF inh 75 | MITF inh conf inactive | AS interf ctr inactive
Brc1c(OCCCN2CCNCC2)ccc2ccccc12	GPR151 ag 18, MITF inh 56 | MITF inh conf inactive | AS interf ctr inactive | GPR151 confirm inactive | GPR119 ag inactive
CC[C@@H](Cn1nc(-c2ccc(F)c(F)c2)ccc1=O)NC(=O)c1ccccn1	none
N#CCCNc1cc(-c2ccc(F)cc2)nc(-c2cccnc2)n1	none
COc1ccc(CN2CCN(Cc3c[nH]c4ccccc34)CC2)c(OC)c1OC	MITF inh 61.6 | MITF inh conf inactive | AS interf ctr inactive
CCOC(=O)C1=C(O)/C(=C/c2ccccc2)SC1=Nc1ccccc1	none
COC(=O)c1c(NC(=O)C2CC2)sc2c1CCN(C(C)=O)C2	none
CN(CCc1ccccn1)Cc1ccc(F)c(Br)c1	MITF inh 67.7 | MITF inh conf inactive | AS interf ctr inactive
CC(Sc1nc(-c2ccccc2)cc(C(F)(F)F)n1)C(N)=O (stereo not given)	MITF inh 54 | MITF inh conf inactive | AS interf ctr inactive
CCN(CC)S(=O)(=O)c1ccc2c(c1)N(CC(=O)N1C(C)CCCC1C)C(=O)CO2 (stereo not given)	none
O=C(O)Cn1cnc2sc3c(c2c1=O)CCC3	none
CCC(C)c1ccccc1OCCOCCN1CCOCC1 (stereo not given)	MITF inh 76.2 | MITF inh conf inactive | AS interf ctr inactive
O=C1N[C@@H](COCc2ccccc2)C(=O)N2CCN(C(=O)NCc3ccccc3)C[C@H]12	GPR151 ag 7.7, MITF inh 75 | MITF inh conf 72 | AS interf DR inactive | AS interf ctr inactive | GPR151 confirm inactive | GPR119 ag inactive
CC1(C)CC(=O)C2=C(C1)N(c1cccc(C(F)(F)F)c1)C(N)=C(C#N)C2c1ccc2c(c1)OCO2 (stereo not given)	none
CC1CCCCC1NC(=O)Cn1cnc2c(cnn2-c2ccc(F)cc2)c1=O (stereo not given)	none
COc1ccccc1Nc1nc(NCc2ccco2)c2ccccc2n1	none
Cc1[nH]c2ccccc2c1/C=N/NC(=O)c1cc(-c2cccc([N+](=O)[O-])c2)n[nH]1	none
CCOc1cccc(OCCCCN2CCN(C)CC2)c1	MITF inh 71 | MITF inh conf inactive | AS interf ctr inactive
COC(=O)c1ccccc1NC(=O)CN(c1ccccc1Cl)S(C)(=O)=O	none
